Inconclusive results are not listed. Values without a mark were called inactive. Activity calls are given as the source filed them. Calls come from the whole dose curve; as a rule, active = well fitted cell-killing curve with a large enough effect in the repeat runs; inconclusive = weak or mixed curves, or effect the other way; inactive = flat fitted curve, though single readings scatter.
Assay: cAMP Responsive Elements (CRE) small molecule agonists, cell-based qHTS assay: qHTS cell viability counter screen (AID 2060914); note: nearly all actives have a fitted effect of over 50% in size
Conditions: CRE-bla HEK293T viability, CellTiter-Glo luminescence, 5 h; series mostly up to 92.4 µM; activity change, negative = cytotoxicity: at the top concentration
Outline: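 Cells are seeded and incubated 18 h, treated with compounds in DMSO for 3 h, read for the bla reporter, then given CellTiter-Glo; luminescence is measured after 30 min at room temperature.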
% is set by controls: 0 for no effect and ±100 for the full control effect.

Structure (SMILES)	activity change, negative = cytotoxicity	Potency
CN(C)CCOCCN(C)CCO	5.44%	
CCOC(=O)C(=O)CCc1ccccc1	17.5% [at 42.5 µM]	
C[C@@H](O)[C@H]1C(=O)N2C(C(=O)O)=C(S[C@@H]3CN[C@H](CNS(N)(=O)=O)C3)[C@H](C)[C@H]12	-0.905% [at 42.5 µM]	
O=C(O)c1ccc(Cl)c(Cl)c1	-11.6%	
O=C(O)CCn1c2c(c3ccccc31)C[C@H](NS(=O)(=O)c1ccc(F)cc1)CC2	10.4% [at 42.5 µM]	
NCCN1CCNCC1		inactive
CO[Si](OC)(OC)OC	6.12%	
CC1(C)[C@H](C(=O)O)N2C(=O)C[C@H]2S1(=O)=O	-7.45% [at 42.5 µM]	
CCOC(=O)CC(C)O (configuration not stated)	1.11%	
CCCC(=O)O[C@]1(C(=O)CC)CC[C@H]2[C@@H]3CCC4=CC(=O)CC[C@]4(C)[C@H]3[C@@H](O)C[C@@]21C	6.38% [at 42.5 µM]	
CCCc1c2oc(C(=O)O)cc(=O)c2cc2c(=O)cc(C(=O)O)n(CC)c12	0.201% [at 42.5 µM]	
CCCCN(CCCC)CC(O)c1cc(Cl)cc2c1-c1ccc(Cl)cc1/C2=C/c1ccc(Cl)cc1 (configuration not stated)	-9.3% [at 42.5 µM]	
